Reference: PubChem BioAssay
Several values for one entry are separate records, joined by “and”; a condition that tells them apart may be missing. Identical values can stand only once. Inconclusive results are not listed. Activity calls are given as the source filed them.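 The calls were made as follows, unless noted: active = percent response above 42, roughly 3 SD of non-fluorescent test compounds; inactive = the rest.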

Legend:
[1] = rapamycin-like changes in RPL19A-GFP expression – cell-based, S. cerevisiae, multiplex flow cytometry, primary screen (AID 1862; in the data active = percent of DMSO control GFP below about 86%;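 also: lower values mimic rapamycin by blocking the RPL19A rise seen in DMSO cells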); details: S. cerevisiae RPL19A-GFP strain, flow cytometry fluorescence, 3 h; at 10 µM; stronger effect = lower value
[2] = TOR pathway GLN3 branch reporter MEP2-GFP changes – S. cerevisiae, multiplex flow cytometry, primary screen (AID 1867;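 active = GFP response, as percent of the DMSO control, above the screen-wide mean plus 3 SD, about 139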;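 also: median GFP channel fluorescence of barcode-gated MEP2-GFP cells measured by flow cytometry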); details: S. cerevisiae MEP2-GFP strain, 3 h, at 10 µM, stronger effect = higher value, 100% means same as DMSO wells
[3] = TOR pathway RTG branch CIT2 reporter changes – S. cerevisiae, GFP fusion, multiplex flow cytometry, primary screen (AID 1870;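 active = percent response above a set limit, the screen-wide mean plus 3 SD, cut at about 130% in these data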;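 also: barcoded CIT2-GFP strain pooled with four other GFP strains with rapamycin as positive control; median GFP fluorescence per well over plate mean of DMSO wells so 100% = DMSO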); details: S. cerevisiae CIT2-GFP expression, 3 h, at 10 µM, stronger effect = higher value
[4] = TOR pathway LAP4-GFP level changes – S. cerevisiae, multiplex flow cytometry, primary screen (AID 1873;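 active = GFP signal, as percent of the solvent control, above the screen mean plus 3 SD, about 149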); details: S. cerevisiae LAP4-GFP expression, 3 h, at 10 µM, stronger effect = higher value
[5] = yeast AGP1-GFP level changes, GLN3 branch – cell-based, multiplex flow cytometry, S. cerevisiae, primary screen (AID 1887;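 active = GFP signal above the screen-wide mean plus 3 SD, that is over about 124.5% of the solvent control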;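 also: AGP1-GFP fusion strain of S. cerevisiae within a five-strain barcoded multiplex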); details: 3 h, at 10 µM, stronger effect = higher value
[6] = reduced mouse 2C T cell binding to pMHC/ICAM-1 vesicles – MLPCN validation set, flow cytometry, LFA-1/ICAM-1 modulator project, pilot screen (AID 2523;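 active = response below a set limit, under 55% cells CD8-positive and vesicle-bound, and CD8 cells' 90th-percentile brightness under 279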;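 as to vesicle binding response: mean PE anti-B7-1 fluorescence of CD8+ cells relative to row control; 100% = QL9-loaded vesicles with DMSO vehicle in the same plate row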); details: 2C mouse CD8+ T cells, at 7 µM, stronger effect = lower value; double positive events: measured here: CD8+/vesicle+ event percentage
[7] = target: Integrin beta-1 (Homo sapiens) + Integrin alpha-4 (Homo sapiens) (UniProt P13612+P05556); assay: alpha4beta1 integrin LIBS antibody binding reduction – U937 cells, HUTS-21 mAb, flow cytometry, validation set, VLA-4 allosteric modulator project, pilot screen (AID 2674;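 active = inhibition above 50%, about 3 SD of the validation set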;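 also: antibody binding induced by the VLA-4 ligand LDV present at three times its Kd; 0% = LDV ligand with antibody and no compound and 100% = antibody without LDV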); details: HUTS-21 LIBS mAb binding, at 6.7 µM, stronger effect = higher value, binding induced by LDV ligand
[8] = calorie-restriction mimetic ROS inhibitors, yeast – validation compound set, pilot screen (AID 2706;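 active = superoxide response below 65% of plate, a cut near 3 SD across the whole screen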;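 also: yeast exposed to compound for one week at 30 degrees C before staining; 100% = mean of all compound wells on the same plate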); details: S. cerevisiae aging, superoxide DHE fluorescence; at 10 µM; stronger effect = lower value
[9] = target: Beta-adrenergic receptor kinase 1 (Homo sapiens) (UniProt P25098); assay: GRK2 binders displacing RNA aptamer, biochemical, validation, human GRK2, bead flow cytometry (AID 488806;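 active = aptamer binding inhibition above 30%, about 3 SD of noise from non-fluorescent compounds; inactive = inhibition at or below 30%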); details: bead-bound GRK2, FAM-aptamer displacement, at 10 µM, stronger effect = higher value
[10] = target: Beta-2 adrenergic receptor (Homo sapiens) (UniProt P07550); assay: agonist-induced loss of surface beta2AR – cell-based, FAP fluorogen, flow cytometry, validation set, pilot screen (AID 504459); details: Am2.2-beta2AR cells, at 10 µM, stronger effect = higher value;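 also: agonist-driven loss of surface beta2AR via internalization measured by FAP dye flow cytometry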
[11] = target: AP-2 complex subunit beta (Homo sapiens) (UniProt P63010); assay: beta-arrestin/AP2 interaction blockers – biochemical, validation set, GST-AP2 beads, flow cytometry, pilot screen (AID 504541;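 active = inhibition above 54%, about 3 SD of non-fluorescent compounds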;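 also: AP2 carries R879A mutation and is captured from E. coli lysate; bead-bound FITC arrestin peptide fluorescence measuring arrestin peptide binding to AP2; 0% = DMSO wells and 100% = excess unlabeled arrestin peptide control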); details: FITC arrestin peptide, at 10 µM, stronger effect = higher value, AP2 beta2 appendage fragment, R879A mutant
[12] = cytosolic pH regulators acting via V-ATPase – S. cerevisiae, pHLuorin, HTS validation (AID 504600; in the data active = response above about 15%;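 also: plate controls were DMSO for no effect and reference compound for full effect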); details: V-ATPase proton transport, at 10 µM, stronger effect = higher value
[13] = system: anti-desmoglein-3 scFv antibody binding to human DSG3; assay: blockers of pathogenic pemphigus antibody–desmoglein-3 binding – biochemical, validation compound set, bead-based, flow cytometry, pilot screen (AID 588368;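 active = binding below the plate cutoff, the plate median minus 3 SD, with a reading above zero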;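 also: signal is the median channel fluorescence of bead-bound GFP antibody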); details: Protein G beads, DSG3-Fc, scFv-GFP binding, at 10 µM, stronger effect = lower value
[14] = Nile Red efflux blockade in pump-expressing yeast – validation compound set, multiplex, phenotypic, pilot screen (AID 588506;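 active = efflux inhibition above 0.42, the validation set average plus 4 SD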;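 also: Nile Red retained in cells so higher fluorescence means more efflux inhibition; 0 = negative control wells and 1 = enniatin B 25 µM full block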); details: S. cerevisiae pump-expressing triplex, Nile Red efflux flow cytometry; at 10 µM; stronger effect = higher value; the pumps come from Candida albicans
[15] = target: ATP-binding cassette sub-family B member 6 (Homo sapiens) (UniProt Q9NP58); assay: blockers of ABCB6-driven porphyrin uptake – K562-ABCB6 cells, flow cytometry, validation set, pilot screen (AID 588550;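 active = inhibition above the screen-wide mean plus 3 SD, about 51%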;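 also: 0% = DMSO wells and 100% = benzethonium chloride 70 µM positive control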); details: K562-ABCB6 porphyrin accumulation, 1 h, at 10 µM, stronger effect = higher value
[16] = AML differentiation inducers, ER-HoxA9 marrow cells – cell-based, GFP/MAC1 double positive, flow cytometry, validation set, primary screen (AID 588685;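 active = differentiation response of at least 50%, scaled between solvent and reference control, from cells with both markers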;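 also: compound exposure lasts four days before antibody staining and flow analysis; 0% = DMSO wells and 100% = 5 µM fulvestrant positive control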); details: stronger effect = higher value, normalized: vehicle 0, fulvestrant 100

Sequence of Integrin beta-1 (Homo sapiens) + Integrin alpha-4 (Homo sapiens) (P05556 whole entry, looked up): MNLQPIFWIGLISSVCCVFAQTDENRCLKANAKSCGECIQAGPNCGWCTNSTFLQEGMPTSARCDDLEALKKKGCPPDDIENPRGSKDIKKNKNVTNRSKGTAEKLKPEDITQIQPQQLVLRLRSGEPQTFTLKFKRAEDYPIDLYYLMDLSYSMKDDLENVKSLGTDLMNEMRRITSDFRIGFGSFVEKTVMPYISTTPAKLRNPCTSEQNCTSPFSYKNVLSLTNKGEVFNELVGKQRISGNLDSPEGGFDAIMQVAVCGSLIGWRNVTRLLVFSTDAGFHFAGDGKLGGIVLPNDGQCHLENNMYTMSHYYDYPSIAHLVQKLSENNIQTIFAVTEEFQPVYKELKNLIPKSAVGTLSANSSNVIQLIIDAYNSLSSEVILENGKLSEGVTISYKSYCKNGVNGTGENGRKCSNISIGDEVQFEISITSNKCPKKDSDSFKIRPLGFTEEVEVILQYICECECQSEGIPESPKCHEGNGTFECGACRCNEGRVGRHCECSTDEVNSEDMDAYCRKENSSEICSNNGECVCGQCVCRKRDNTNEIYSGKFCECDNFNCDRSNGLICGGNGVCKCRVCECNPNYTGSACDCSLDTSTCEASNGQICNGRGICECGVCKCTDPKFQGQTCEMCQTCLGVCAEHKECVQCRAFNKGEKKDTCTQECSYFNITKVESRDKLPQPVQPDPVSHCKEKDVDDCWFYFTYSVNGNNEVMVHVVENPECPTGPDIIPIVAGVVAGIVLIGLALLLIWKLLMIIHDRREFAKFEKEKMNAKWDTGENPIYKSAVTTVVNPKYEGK
Sequence of Integrin beta-1 (Homo sapiens) + Integrin alpha-4 (Homo sapiens) (P13612 whole entry, looked up): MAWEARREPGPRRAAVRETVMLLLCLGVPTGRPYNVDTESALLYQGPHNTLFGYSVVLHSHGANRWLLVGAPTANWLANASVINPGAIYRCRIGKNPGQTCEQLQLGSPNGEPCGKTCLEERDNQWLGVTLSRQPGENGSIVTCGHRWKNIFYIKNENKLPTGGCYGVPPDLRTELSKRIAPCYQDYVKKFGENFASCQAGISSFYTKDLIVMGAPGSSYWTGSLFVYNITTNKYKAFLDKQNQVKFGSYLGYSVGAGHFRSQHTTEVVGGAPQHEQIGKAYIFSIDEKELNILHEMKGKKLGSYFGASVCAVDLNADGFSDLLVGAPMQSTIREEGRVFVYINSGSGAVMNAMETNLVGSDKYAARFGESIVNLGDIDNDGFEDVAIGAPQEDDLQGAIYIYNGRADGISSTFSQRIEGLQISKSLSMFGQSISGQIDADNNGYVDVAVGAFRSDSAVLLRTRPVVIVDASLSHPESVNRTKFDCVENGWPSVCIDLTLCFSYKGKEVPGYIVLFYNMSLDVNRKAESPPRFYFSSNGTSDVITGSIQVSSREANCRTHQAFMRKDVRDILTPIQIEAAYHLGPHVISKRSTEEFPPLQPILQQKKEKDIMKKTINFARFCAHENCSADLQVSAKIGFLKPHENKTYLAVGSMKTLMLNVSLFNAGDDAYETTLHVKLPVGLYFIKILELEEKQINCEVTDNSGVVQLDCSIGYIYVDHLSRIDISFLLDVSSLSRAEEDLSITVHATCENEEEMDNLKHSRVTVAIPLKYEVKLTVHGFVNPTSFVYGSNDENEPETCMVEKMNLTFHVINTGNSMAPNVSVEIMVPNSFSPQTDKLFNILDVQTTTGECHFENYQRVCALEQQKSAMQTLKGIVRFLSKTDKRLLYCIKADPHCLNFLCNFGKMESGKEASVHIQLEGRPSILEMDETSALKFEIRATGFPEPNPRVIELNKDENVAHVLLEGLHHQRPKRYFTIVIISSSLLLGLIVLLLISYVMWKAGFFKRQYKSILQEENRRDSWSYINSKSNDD
Sequence of AP-2 complex subunit beta (Homo sapiens) (P63010 whole entry, looked up, the tested form may be a part, one chain of several): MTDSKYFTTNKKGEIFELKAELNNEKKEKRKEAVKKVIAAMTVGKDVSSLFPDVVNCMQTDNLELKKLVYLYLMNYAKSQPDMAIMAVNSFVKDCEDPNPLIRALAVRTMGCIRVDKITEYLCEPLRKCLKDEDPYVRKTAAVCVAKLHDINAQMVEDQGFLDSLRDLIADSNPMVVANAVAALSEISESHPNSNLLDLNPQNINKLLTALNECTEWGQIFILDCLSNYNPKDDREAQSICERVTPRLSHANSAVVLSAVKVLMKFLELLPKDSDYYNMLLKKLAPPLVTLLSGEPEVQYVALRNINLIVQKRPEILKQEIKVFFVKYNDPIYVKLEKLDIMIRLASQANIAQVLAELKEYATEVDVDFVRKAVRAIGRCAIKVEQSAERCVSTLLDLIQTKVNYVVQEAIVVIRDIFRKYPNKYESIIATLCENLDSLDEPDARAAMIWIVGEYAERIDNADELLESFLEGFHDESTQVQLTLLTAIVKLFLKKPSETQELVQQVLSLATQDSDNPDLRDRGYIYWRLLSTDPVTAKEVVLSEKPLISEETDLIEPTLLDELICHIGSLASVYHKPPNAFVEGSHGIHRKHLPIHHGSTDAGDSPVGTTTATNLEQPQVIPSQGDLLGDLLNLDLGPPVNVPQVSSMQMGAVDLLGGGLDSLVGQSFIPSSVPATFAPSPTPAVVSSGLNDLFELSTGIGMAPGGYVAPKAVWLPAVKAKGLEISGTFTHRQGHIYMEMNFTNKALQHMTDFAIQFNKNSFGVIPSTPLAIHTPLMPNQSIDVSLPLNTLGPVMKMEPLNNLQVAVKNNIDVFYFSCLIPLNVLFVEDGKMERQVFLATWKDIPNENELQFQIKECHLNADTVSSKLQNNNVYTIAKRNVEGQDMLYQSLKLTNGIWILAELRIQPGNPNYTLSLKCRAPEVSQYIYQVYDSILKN
Sequence of ATP-binding cassette sub-family B member 6 (Homo sapiens) (Q9NP58 whole entry, looked up): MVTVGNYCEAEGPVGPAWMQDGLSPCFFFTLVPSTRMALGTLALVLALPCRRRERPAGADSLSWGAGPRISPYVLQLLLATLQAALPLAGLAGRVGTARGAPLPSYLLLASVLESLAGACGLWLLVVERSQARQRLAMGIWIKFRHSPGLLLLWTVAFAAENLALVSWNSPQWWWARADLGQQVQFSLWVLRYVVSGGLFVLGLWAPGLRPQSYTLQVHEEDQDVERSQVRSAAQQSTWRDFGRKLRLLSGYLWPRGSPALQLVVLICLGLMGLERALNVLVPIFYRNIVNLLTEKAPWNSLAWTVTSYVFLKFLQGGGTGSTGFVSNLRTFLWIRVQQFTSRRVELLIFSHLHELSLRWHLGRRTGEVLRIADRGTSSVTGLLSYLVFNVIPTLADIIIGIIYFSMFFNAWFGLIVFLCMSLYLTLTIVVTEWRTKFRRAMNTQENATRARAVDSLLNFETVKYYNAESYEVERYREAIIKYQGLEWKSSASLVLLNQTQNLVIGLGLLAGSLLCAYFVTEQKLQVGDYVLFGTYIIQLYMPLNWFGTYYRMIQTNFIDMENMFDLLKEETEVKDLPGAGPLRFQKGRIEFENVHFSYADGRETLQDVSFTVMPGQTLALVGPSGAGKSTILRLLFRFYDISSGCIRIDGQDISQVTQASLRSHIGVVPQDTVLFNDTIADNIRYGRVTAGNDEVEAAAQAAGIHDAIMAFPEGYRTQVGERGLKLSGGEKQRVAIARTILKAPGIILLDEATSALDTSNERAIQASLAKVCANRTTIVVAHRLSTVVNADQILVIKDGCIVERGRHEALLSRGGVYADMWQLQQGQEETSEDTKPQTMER
Sequence of Beta-adrenergic receptor kinase 1 (Homo sapiens) (P25098 whole entry, looked up): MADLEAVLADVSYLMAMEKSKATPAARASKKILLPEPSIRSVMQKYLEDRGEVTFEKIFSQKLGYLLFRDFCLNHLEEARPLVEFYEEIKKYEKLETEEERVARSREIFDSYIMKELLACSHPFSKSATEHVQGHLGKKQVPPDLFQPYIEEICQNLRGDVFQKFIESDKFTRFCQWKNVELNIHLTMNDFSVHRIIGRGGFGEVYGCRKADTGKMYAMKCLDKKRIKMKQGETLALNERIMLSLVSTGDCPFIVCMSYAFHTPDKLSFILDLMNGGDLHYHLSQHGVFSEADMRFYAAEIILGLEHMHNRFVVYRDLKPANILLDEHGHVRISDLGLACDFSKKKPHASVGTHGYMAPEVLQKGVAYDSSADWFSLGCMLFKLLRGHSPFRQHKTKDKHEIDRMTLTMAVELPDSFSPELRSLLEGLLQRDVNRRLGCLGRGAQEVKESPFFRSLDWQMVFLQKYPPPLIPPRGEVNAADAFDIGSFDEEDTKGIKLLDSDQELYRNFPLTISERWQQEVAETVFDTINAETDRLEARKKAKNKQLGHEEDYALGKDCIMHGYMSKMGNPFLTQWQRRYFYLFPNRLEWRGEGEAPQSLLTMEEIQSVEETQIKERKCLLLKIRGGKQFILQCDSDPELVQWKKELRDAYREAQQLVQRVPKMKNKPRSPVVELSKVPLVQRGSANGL
Sequence of Beta-2 adrenergic receptor (Homo sapiens) (P07550 whole entry, looked up): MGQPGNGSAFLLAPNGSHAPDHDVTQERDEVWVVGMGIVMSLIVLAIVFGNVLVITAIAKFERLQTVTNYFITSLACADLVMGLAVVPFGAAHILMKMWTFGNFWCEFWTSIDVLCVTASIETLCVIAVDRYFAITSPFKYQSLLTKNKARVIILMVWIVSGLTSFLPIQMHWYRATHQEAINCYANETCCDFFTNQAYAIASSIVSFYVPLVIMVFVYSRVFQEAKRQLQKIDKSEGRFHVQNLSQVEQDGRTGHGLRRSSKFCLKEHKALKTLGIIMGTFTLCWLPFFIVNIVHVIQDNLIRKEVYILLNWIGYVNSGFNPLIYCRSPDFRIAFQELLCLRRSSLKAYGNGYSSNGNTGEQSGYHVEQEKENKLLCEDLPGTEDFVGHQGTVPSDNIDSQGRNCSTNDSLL

Row | Structure (SMILES) | percent of DMSO control GFP [1] | GFP response vs DMSO [2] | percent response of DMSO control [3] | GFP response vs DMSO [4] | GFP response, % of DMSO [5] | double positive events [6] | vesicle binding response [6] | inhibition [7] | superoxide response (% of plate) [8] | aptamer binding inhibition [9] | response [10] | inhibition [11] | response [12] | binding (% of control) [13] | efflux inhibition (fraction of control) [14] | inhibition [15] | differentiation response [16]
1 | O=C(NCCC(c1ccccc1)c1ccco1)c1cccs1 (stereo unspecified) | 97.6% (inactive) | 105% (inactive) | 91% (inactive) | 127% (inactive) | 96.5% (inactive) | 57.6% | 230% (inactive) | -5.89% (inactive) | 105% (inactive) | 0% (inactive) | -13.3% (inactive) | -6.88% (inactive) | 2.49% (inactive) | 99.7% (inactive) | -0.21 (inactive) | 11% (inactive) | -5.6% (inactive)
2 | CCC(CO)NCCNC(CC)CO (stereo unspecified) | 95.5% (inactive) | 139% (inactive) | 101% (inactive) | 87.5% (inactive) | 97.7% (inactive) | 66.7% | 133% (inactive) | 4.52% (inactive) | 91.3% (inactive) | -1% (inactive) | 3.66% (inactive) | 33.3% (inactive) | -3.71% (inactive) | 103% (inactive) | -0.28 (inactive) | 114% (active) | -1.64% (inactive)
3 | COc1cc2c(cc1OC)C(C)=NC1(CCCCC1)C2 | 99.2% (inactive) | 98.6% (inactive) | 95.1% (inactive) | 106% (inactive) | 107% (inactive) | 62.8% | 215% (inactive) | -29.2% (inactive) | 100% (inactive) | 6% (inactive) | -21.7% (inactive) | 20.9% (inactive) | 8.37% (inactive) | 131% (inactive) | -0.04 (inactive) | -52% (inactive) | -14.8% (inactive)
4 | O=C(Nc1cccc(Oc2c(F)c(F)c(F)c(F)c2F)c1)N1C[C@@H]2C[C@@H](C1)c1cccc(=O)n1C2 | 100% (inactive) | 101% (inactive) | 101% (inactive) | 98% (inactive) | 101% (inactive) | 63.7% | 215% (inactive) | 15.1% (inactive) | 104% (inactive) | 2% (inactive) | -14.9% (inactive) | -6.11% (inactive) | 0.72% (inactive) | 88% (inactive) | -0.35 (inactive) | -6% (inactive) | 7.09% (inactive)
5 | Cc1[nH]c2ccccc2c1/C=C/c1nc2ccccc2c(=O)n1CCO | 102% (inactive) | 106% (inactive) | 97.7% (inactive) | 110% (inactive) | 100% (inactive) | 59% | 200% (inactive) | -15.4% (inactive) | 89.8% (inactive) | 7% (inactive) | 20.6% (inactive) | 12.7% (inactive) | -3.06% (inactive) | 106% (inactive) | 0.33 (inactive) | 4% (inactive) | 0.8% (inactive)
6 | CC1(C)O[C@@H]2C[C@H]3[C@@H]4C[C@H](F)C5=CC(=O)CC[C@]5(C)[C@H]4[C@@H](O)C[C@]3(C)[C@]2(C(=O)CO)O1 | 97.9% (inactive) | 95.6% (inactive) | 89.3% (inactive) | 91.5% (inactive) | 92.4% (inactive) | 63.8% | 128% (inactive) | -2.43% (inactive) | 88.9% (inactive) | 37% (active) | 19% (inactive) | -4.49% (inactive) | -2% (inactive) | 106% (inactive) | 0.25 (inactive) | 12% (inactive) | 34.9% (inactive)
7 | CCCCCC#CCC#CCC#CCC#CCCCC(=O)O | 106% (inactive) | 108% (inactive) | 103% (inactive) | 106% (inactive) | 116% (inactive) | 62.5% | 208% (inactive) | -3.67% (inactive) | 123% (inactive) | 62% (active) | -11.7% (inactive) | 26.9% (inactive) | 4.4% (inactive) | 90.5% (inactive) | 0.04 (inactive) | 2% (inactive) | -10.9% (inactive)
8 | COc1ccc(C2NCCC3(O)CCCCC23)c(OC)c1OC (stereo unspecified) | 98.8% (inactive) | 99.6% (inactive) | 93.9% (inactive) | 107% (inactive) | 97.4% (inactive) | 57.7% | 199% (inactive) | -11.3% (inactive) | 105% (inactive) | 1% (inactive) | -8.95% (inactive) | 10.4% (inactive) | -2.26% (inactive) | 102% (inactive) | -0.06 (inactive) | 6% (inactive) | -18.4% (inactive)
9 | COc1ccc(NC(=S)N2CCN(CCN3C(=O)c4cccc5cccc(c45)C3=O)CC2)cc1 | 101% (inactive) | 129% (inactive) | 104% (inactive) | 90.2% (inactive) | 91.9% (inactive) | 59.1% | 31.6% (inactive) | -6.15% (inactive) | 86.5% (inactive) | 0% (inactive) | -4.94% (inactive) | 24.4% (inactive) | -0.62% (inactive) | 105% (inactive) | 0.34 (inactive) | 9% (inactive) | 18% (inactive)
10 | CC(=O)Nc1nnc(S(N)(=O)=O)s1 | 102% (inactive) | 95.1% (inactive) | 116% (inactive) | 88.1% (inactive) | 102% (inactive) | 62.4% | 1080% (inactive) | 17.2% (inactive) | 111% (inactive) | 5% (inactive) | -4.02% (inactive) | -5.06% (inactive) | 0.12% (inactive) | 102% (inactive) | 0.05 (inactive) | 16% (inactive) | 6.11% (inactive)
11 | COc1ccc(NC(=O)CC(c2ccccc2)c2ccco2)cc1 (stereo unspecified) | 103% (inactive) | 97.2% (inactive) | 105% (inactive) | 86.8% (inactive) | 96.8% (inactive) | 62.8% | 164% (inactive) | -15% (inactive) | 91.5% (inactive) | 2% (inactive) | -5.85% (inactive) | -3.8% (inactive) | 3.58% (inactive) | 100% (inactive) | -0.07 (inactive) | 3% (inactive) | 1.22% (inactive)
12 | CC[N+](C)(C)c1cccc(O)c1 | 103% (inactive) | 99.3% (inactive) | 112% (inactive) | 97.3% (inactive) | 102% (inactive) | 57.5% | 123% (inactive) | -0.45% (inactive) | 90.1% (inactive) | 56% (active) | -3.94% (inactive) | -0.12% (inactive) | -0.97% (inactive) | 103% (inactive) | -0.17 (inactive) | -7% (inactive) | 7.09% (inactive)
13 | COc1cc(CNCCc2ccccc2F)ccc1OCC(=O)N1CCCCC1 | 98.6% (inactive) | 104% (inactive) | 96.7% (inactive) | 114% (inactive) | 100% (inactive) | 57.8% | 196% (inactive) | -1.79% (inactive) | 103% (inactive) | -1% (inactive) | -8.73% (inactive) | 22.6% (inactive) | -3.26% (inactive) | 98.2% (inactive) | -0.35 (inactive) | 2% (inactive) | 29.6% (inactive)
14 | CCN(CC)CCNC(=O)c1ccc(NC(C)=O)cc1 | 99.4% (inactive) | 108% (inactive) and 103% (inactive) | 101% (inactive) | 89.4% (inactive) and 90.7% (inactive) | 99.2% (inactive) and 100% (inactive) | 63.2% and 61.4% | 4990% (inactive) and 247% (inactive) | 1.62% (inactive) and -0.45% (inactive) | 100% (inactive) and 103% (inactive) | 3% (inactive) and -3% (inactive) | -11.2% (inactive) and -2.15% (inactive) | -11.4% (inactive) and 6.7% (inactive) | -1.96% (inactive) and 1.62% (inactive) | 95.9% (inactive) and 97.4% (inactive) | 0.02 (inactive) and -0.04 (inactive) | -3% (inactive) and 3% (inactive) | -6.6% (inactive) and 20.8% (inactive)
15 | COc1ccc(NC(=O)C2CCCN2C(=O)OC(C)(C)C)cc1 (stereo unspecified) | 102% (inactive) | 102% (inactive) | 100% (inactive) | 92.3% (inactive) | 99.9% (inactive) | 69.5% | 107% (inactive) | 2.55% (inactive) | 53.3% (active) | 0% (inactive) | -5.75% (inactive) | -4.29% (inactive) | -0.27% (inactive) | 102% (inactive) | -0.38 (inactive) | 8% (inactive) | -5.68% (inactive)
16 | Cc1ccc(S(=O)(=O)NC(=O)NN2CCCCCC2)cc1 | 102% (inactive) | 110% (inactive) | 100% (inactive) | 96.6% (inactive) | 97.5% (inactive) | 61.4% | 226% (inactive) | 29.6% (inactive) | 92.2% (inactive) | 4% (inactive) | -9.17% (inactive) | 3.4% (inactive) | -0.51% (inactive) | 99.7% (inactive) | -0.04 (inactive) | -2% (inactive) | 14.9% (inactive)
17 | O=C(O)C1CSC(c2ccco2)N1 (stereo unspecified) | 102% (inactive) | 103% (inactive) | 102% (inactive) | 120% (inactive) | 124% (inactive) | 60.6% | 168% (inactive) | -19% (inactive) | 100% (inactive) | 33% (active) | -18.6% (inactive) | 10% (inactive) | -1.58% (inactive) | 99.5% (inactive) | 0.04 (inactive) | 2% (inactive) | -2.03% (inactive)
18 | CC1=CC(=O)c2ccccc2C1=O | 101% (inactive) | 104% (inactive) | 94.5% (inactive) | 94.8% (inactive) | 91.1% (inactive) | 60.8% | 105% (inactive) | -5.11% (inactive) | 108% (inactive) | 1% (inactive) | 22.2% (inactive) | -9.12% (inactive) | 1.78% (inactive) | 102% (inactive) | -0.21 (inactive) | 1% (inactive) | 14.4% (inactive)
